Assay results from PubChem BioAssay AID1159580 (chemical genetic matrix, 2015).
Where “and” joins values, the source holds several entries; their conditions need not be identical. Equal values may be shown once. About 2,000 (36%) of roughly 5,500 compounds were called active. About 18% were inconclusive and are not listed. Cut-off read from the data, not from the text of the source: active = normalized growth mostly below about 0.91 (no sharp cut-off); inconclusive = no clear call, values can overlap the other calls; inactive = mostly above about 0.92. This is one part of the list.

Assay: chemical genetic growth profiling, strain panel (AID 1159580);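 note: tested at 20 µM; growth read once vehicle control cultures reached saturation at 30 °C; 1 = growth at the plate median or of vehicle wells; lower values mean less growth of the strain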
Settings: S. cerevisiae deletion strains, growth OD

Measured: normalized growth

NC(=NCCCCCCN=C(N)N=C(N)Nc1ccc(Cl)cc1)N=C(N)Nc1ccc(Cl)cc1
active: locus YAL013W, strain DEP1, hits give low values 0.056 | locus YAL021C, strain ccr4, hits give low values 0.0662 | locus YAL026C, strain drs2, hits give low values 0.0626 | locus YAL030W, strain snc1, hits give low values 0.0546 | locus YBL061C, strain skt5, hits give low values 0.058 | locus YBR009C, strain hhf1, hits give low values 0.0582 | locus YBR021W, strain FUR4, hits give low values 0.0878 | locus YBR023C, strain chs3, hits give low values 0.0607 | locus YBR171W, strain sec66, hits give low values 0.0764 | locus YBR229C, strain ROT2, hits give low values 0.0485 | locus YBR231C, strain swc5, hits give low values 0.0617 | locus YBR279W, strain paf1, hits give low values 0.057 | locus YCL011C, strain gbp2, hits give low values 0.0584 | locus YCL016C, strain dcc1, hits give low values 0.0623 | locus YCL029C, strain bik1, hits give low values 0.0646 | locus YCL061C, strain MRC1, hits give low values 0.064 | locus YCL069W, strain vba3, hits give low values 0.0598 | locus YCR088W, strain abp1, hits give low values 0.0598 | locus YDL005C, strain med2, hits give low values 0.0712 | locus YDL035C, strain GPR1, hits give low values 0.0531 | locus YDL040C, strain nat1, hits give low values 0.0593 | locus YDL074C, strain BRE1, hits give low values 0.0847 | locus YDL101C, strain DUN1, hits give low values 0.0564 | locus YDL134C, strain PPH21, hits give low values 0.049 | locus YDL185W, strain tfp1, hits give low values 0.0606 | locus YDL192W, strain arf1, hits give low values 0.0624 | locus YDR001C, strain nth1, hits give low values 0.0588 | locus YDR069C, strain doa4, hits give low values 0.0603 | locus YDR101C, strain arx1, hits give low values 0.0584 | locus YDR137W, strain rgp1, hits give low values 0.0872 | locus YDR150W, strain NUM1, hits give low values 0.0563 | locus YDR159W, strain sac3, hits give low values 0.0896 | locus YDR162C, strain NBP2, hits give low values 0.0503 | locus YDR195W, strain ref2 0.121 | locus YDR297W, strain sur2, hits give low values 0.0547 | locus YDR318W, strain mcm21, hits give low values 0.0658 | locus YDR334W, strain swr1, hits give low values 0.0626 | locus YDR335W, strain msn5, hits give low values 0.0581 | locus YDR388W, hits give low values 0.0574 | locus YDR392W, strain spt3, hits give low values 0.0798 | locus YDR502C, strain sam2, hits give low values 0.0629 | locus YEL003W, strain gim4, hits give low values 0.0531 | locus YEL037C, strain rad23, hits give low values 0.0554 | locus YEL061C, strain CIN8 (second series), hits give low values 0.0594 | locus YEL061C, strain CIN8, hits give low values 0.0488 | locus YER015W, strain faa2, hits give low values 0.0825 | locus YER016W, strain bim1, hits give low values 0.058 | locus YER110C, hits give low values 0.0744 | locus YER111C, strain swi4, hits give low values 0.0705 | locus YER155C, strain BEM2 (second series), hits give low values 0.087 | locus YER155C, strain BEM2, hits give low values 0.0622 | locus YER167W, strain BCK2, hits give low values 0.0527 | locus YFR010W, strain ubp6, hits give low values 0.0674 | locus YGL078C, strain dbp3, hits give low values 0.65 | locus YGL086W, strain mad1, hits give low values 0.0564 | locus YGL167C, strain pmr1, hits give low values 0.0727 | locus YGL173C, strain kem1, hits give low values 0.0668 | locus YGL227W, strain vid30, hits give low values 0.0612 | locus YGL240W, strain doc1, hits give low values 0.0747 | locus YGL248W, strain PDE1, hits give low values 0.0464 | locus YGL253W, strain hxk2, hits give low values 0.0538 | locus YGR078C, strain PAC10, hits give low values 0.0508 | locus YGR135W, strain pre9, hits give low values 0.0694 | locus YGR229C, strain SMI1, hits give low values 0.0582 | locus YGR252W, strain gcn5, hits give low values 0.146 | locus YHR013C, strain ard1, hits give low values 0.103 | locus YHR027C, strain rpn1, hits give low values 0.058 | locus YHR030C, strain SLT2, hits give low values 0.051 and 0.102 | locus YHR079C, strain IRE1 (second series), hits give low values 0.0602 | locus YHR079C, strain IRE1, hits give low values 0.112 | locus YHR094C, strain hxt1, hits give low values 0.0587 | locus YHR129C, strain ARP1, hits give low values 0.0541 | locus YHR142W, strain chs7, hits give low values 0.0756 | locus YHR200W, strain rpn10, hits give low values 0.0614 | locus YIL066C, strain RNR3, hits give low values 0.0507 | locus YIL073C, strain SPO22, hits give low values 0.128 | locus YIL125W, strain kgd1, hits give low values 0.898 | locus YIR030C, strain dcg1, hits give low values 0.0593 | locus YJL092W, strain hpr5, hits give low values 0.0573 | locus YJL095W, strain BCK1 (second series), hits give low values 0.0565 | locus YJL095W, strain BCK1, hits give low values 0.0587 and 0.0988 | locus YJL115W, strain asf1, hits give low values 0.0702 | locus YJL129C, strain trk1, hits give low values 0.0784 | locus YJL134W, strain LCB3, hits give low values 0.0499 | locus YJL154C, strain vps35, hits give low values 0.0596 | locus YJL164C, strain tpk1, hits give low values 0.0644 | locus YJL166W, strain qcr8, hits give low values 0.0585 | locus YJL168C, strain set2, hits give low values 0.059 | locus YJL187C, strain SWE1 (second series), hits give low values 0.0495 | locus YJR043C, strain POL32, hits give low values 0.0601 | locus YJR066W, strain TOR1, hits give low values 0.00766
